# Inconclusive results are not listed. Activity calls are given as the source filed them. How the source made its calls, unless noted: active means hit-call score of the fitted dose curve at least 0.9, where 1 is the maximum; inconclusive means response in the unintended direction; inactive means score below 0.9.
# Target: Bile acid receptor (Homo sapiens) (UniProt Q96RI1)
# Assay: OT_FXR_FXRSRC1_0480: Odyssey Thera (OT) 8-hour HEK293T Protein-Complementation Assay for Farnesoid X receptor/SRC-1 Co-activator (AID 2283383)
# Conditions: not given
# Summary of the method: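 Fluorescence intensity read-out, 8 h post-dose, HEK293T protein-fragment complementation; FXR bait and SRC-1 prey each linked to reporter fragments. Activity scored as signal increase over DMSO negative control.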
# Sequence of Bile acid receptor (Homo sapiens) (Q96RI1 whole entry, looked up): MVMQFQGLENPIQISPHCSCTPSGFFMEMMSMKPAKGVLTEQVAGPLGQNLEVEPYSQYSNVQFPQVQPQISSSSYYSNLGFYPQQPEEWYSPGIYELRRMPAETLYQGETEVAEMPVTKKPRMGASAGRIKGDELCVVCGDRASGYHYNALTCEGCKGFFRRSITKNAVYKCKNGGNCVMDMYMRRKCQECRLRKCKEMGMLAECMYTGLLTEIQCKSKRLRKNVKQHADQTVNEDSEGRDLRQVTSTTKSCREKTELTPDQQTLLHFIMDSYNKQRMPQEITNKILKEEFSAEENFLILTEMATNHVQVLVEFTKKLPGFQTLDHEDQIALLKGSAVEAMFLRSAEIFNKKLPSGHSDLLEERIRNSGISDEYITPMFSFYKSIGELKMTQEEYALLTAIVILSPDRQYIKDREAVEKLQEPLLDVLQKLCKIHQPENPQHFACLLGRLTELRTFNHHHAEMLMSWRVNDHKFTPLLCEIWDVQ
SMILES,outcome,AC50
CCCCOC(=O)C(C)O (configuration not stated),inactive,–
CC(C)(C)c1cc(Cc2cc(C(C)(C)C)c(O)c(C(C)(C)C)c2)cc(C(C)(C)C)c1O,inactive,–
CCc1cc(Cc2cc(CC)c(N)c(CC)c2)cc(CC)c1N,–,11.8 µM (active)
CC(=O)CCC(C)C,inactive,–
CC(C)OC=O,inactive,–
CCCCC(CC)COC(=O)c1ccc(N(C)C)cc1 (configuration not stated),–,32.7 µM (active)
CCOC(=O)C1CC(=O)C(=C(O)C2CC2)C(=O)C1 (configuration not stated),inactive,–

# Target: Bile acid receptor (Homo sapiens) (UniProt Q96RI1)
# Assay: OT_FXR_FXRSRC1_1440: Odyssey Thera (OT) 24-hour HEK293T Protein-Complementation Assay for Farnesoid X receptor/SRC-1 Co-activator (AID 2283384)
# Conditions: not given
# Summary of the method: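 Fluorescence readout, 24 h post-dose, HEK293T; FXR and SRC-1 fused to complementary reporter fragments, association reconstitutes signal. Positive-direction fit vs DMSO baseline.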
SMILES,AC50,outcome
CC(C)(C)c1cc(Cc2cc(C(C)(C)C)c(O)c(C(C)(C)C)c2)cc(C(C)(C)C)c1O,6.6 µM (active),–
CC(C)Nc1ccc(NC(C)C)c2c1C(=O)c1ccccc1C2=O,18.2 µM (active),–
Cc1ccc([N+](=O)[O-])c(C)c1,–,inactive
N#Cc1ccccc1O,–,inactive
CCc1cc(Cc2cc(CC)c(N)c(CC)c2)cc(CC)c1N,–,inactive
CC(C)OC=O,–,inactive
CCCCC(CC)COC(=O)c1ccc(N(C)C)cc1 (configuration not stated),50 µM (active),–

# Target: Retinoic acid receptor RXR-alpha (Homo sapiens) (UniProt P19793)
# Sequence (P19793 whole entry, looked up): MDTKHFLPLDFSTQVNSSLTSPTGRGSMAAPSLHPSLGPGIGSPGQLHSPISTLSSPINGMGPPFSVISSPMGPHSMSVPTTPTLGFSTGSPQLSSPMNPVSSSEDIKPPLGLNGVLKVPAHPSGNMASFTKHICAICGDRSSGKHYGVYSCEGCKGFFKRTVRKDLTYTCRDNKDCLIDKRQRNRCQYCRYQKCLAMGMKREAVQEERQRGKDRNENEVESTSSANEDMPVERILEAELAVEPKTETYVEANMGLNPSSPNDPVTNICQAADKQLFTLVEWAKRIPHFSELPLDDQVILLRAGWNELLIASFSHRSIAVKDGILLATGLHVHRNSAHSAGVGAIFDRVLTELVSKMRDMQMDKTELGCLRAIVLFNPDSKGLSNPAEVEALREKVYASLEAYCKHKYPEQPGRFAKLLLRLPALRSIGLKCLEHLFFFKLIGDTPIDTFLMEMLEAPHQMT
# Assay: OT_NURR1_NURR1RXRa_0480: Odyssey Thera (OT) 8-hour HEK293T Protein Complementation Assay for Nurr1/retinoid X receptor (RXR) (AID 2283385)
# Conditions: not given
# Summary of the method: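 Read-out: fluorescence from protein-fragment complementation between Nurr1 and RXRα in human HEK293T cells, 8 h after dosing. DMSO served as negative control; increased signal counted as activity.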
SMILES,outcome,AC50
CCCCOC(=O)C(C)O (configuration not stated),inactive,–
CCCCOC(=O)[C@H](C)O,inactive,–
CC(C)Nc1ccc(NC(C)C)c2c1C(=O)c1ccccc1C2=O,inactive,–
Cc1ccc([N+](=O)[O-])c(C)c1,inactive,–
CCc1cc(Cc2cc(CC)c(N)c(CC)c2)cc(CC)c1N,–,11.5 µM (active)
CC(=O)CCC(C)C,inactive,–
CC(C)OC=O,inactive,–
CCCCC(CC)COC(=O)c1ccc(N(C)C)cc1 (configuration not stated),–,77.7 µM (active)
CCOC(=O)C1CC(=O)C(=C(O)C2CC2)C(=O)C1 (configuration not stated),inactive,–

# Target: Retinoic acid receptor RXR-alpha (Homo sapiens) (UniProt P19793)
# Assay: OT_NURR1_NURR1RXRa_1440: Odyssey Thera (OT) 24-hour HEK293T Protein Complementation Assay for Nurr1/retinoid X receptor (RXR) (AID 2283386)
# Conditions: not given
# Summary of the method: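 Fluorescence PCA read-out; HEK293T; 24 h post-dose; bait/prey fused to reporter fragments; gain-of-signal fit vs DMSO negative control.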
SMILES,outcome,AC50
CCOC(OCC)OCC,inactive,–
CCCCOC(=O)[C@H](C)O,inactive,–
CC(C)(C)c1cc(Cc2cc(C(C)(C)C)c(O)c(C(C)(C)C)c2)cc(C(C)(C)C)c1O,inactive,–
CC(C)Nc1ccc(NC(C)C)c2c1C(=O)c1ccccc1C2=O,inactive,–
N#Cc1ccccc1O,inactive,–
CC(C)OC=O,inactive,–
CCCCC(CC)COC(=O)c1ccc(N(C)C)cc1 (configuration not stated),–,76 µM (active)
CCOC(=O)C1CC(=O)C(=C(O)C2CC2)C(=O)C1 (configuration not stated),inactive,–

# Target: Peroxisome proliferator-activated receptor gamma (Homo sapiens) (UniProt P37231)
# Sequence (P37231 whole entry, looked up): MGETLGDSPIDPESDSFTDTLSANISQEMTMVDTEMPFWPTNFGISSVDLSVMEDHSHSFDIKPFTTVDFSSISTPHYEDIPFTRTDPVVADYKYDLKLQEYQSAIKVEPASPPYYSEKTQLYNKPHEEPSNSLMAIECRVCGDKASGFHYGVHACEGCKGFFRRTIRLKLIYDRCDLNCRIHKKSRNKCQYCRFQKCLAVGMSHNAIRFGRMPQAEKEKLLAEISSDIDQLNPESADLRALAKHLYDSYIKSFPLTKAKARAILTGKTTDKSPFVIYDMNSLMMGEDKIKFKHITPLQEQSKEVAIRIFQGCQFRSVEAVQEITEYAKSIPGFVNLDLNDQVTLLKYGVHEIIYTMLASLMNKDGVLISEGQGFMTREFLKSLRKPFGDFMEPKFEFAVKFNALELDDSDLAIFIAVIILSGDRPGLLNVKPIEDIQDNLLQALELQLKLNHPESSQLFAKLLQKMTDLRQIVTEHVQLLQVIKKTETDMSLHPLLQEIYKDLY
# Assay: OT_PPARg_PPARgSRC1_0480: Odyssey Thera (OT) 8-hour Protein-Complementation Assay for Peroxisome Proliferator-activated Receptor Gamma / SRC-1 Co-activator (AID 2283387);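 further: nuclear to cytoplasmic split Venus YFP fluorescence ratio reporting PPARg SRC-1 interaction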
# Conditions: not given
# Summary of the method: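 HEK293T transiently transfected with PPARg and SRC-1 fused to Venus YFP fragments, compounds 8 h at 37C. Fixed, Draq5-stained cells imaged; nuclear/cytoplasmic 488 nm fluorescence ratio over at least 350 cells per image; gain fitted versus DMSO.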
row,SMILES,outcome
1,CCCCOC(=O)C(C)O (configuration not stated),inactive
2,CCOC(OCC)OCC,inactive
3,CCCCOC(=O)[C@H](C)O,inactive
4,CC(C)(C)c1cc(Cc2cc(C(C)(C)C)c(O)c(C(C)(C)C)c2)cc(C(C)(C)C)c1O,inactive
5,CC(C)Nc1ccc(NC(C)C)c2c1C(=O)c1ccccc1C2=O,inactive
6,CCN=C1C=CC(=C(c2ccc(N(CC)CC)cc2)c2ccc(N(CC)CC)cc2)c2ccccc21,inactive
7,Cc1ccc([N+](=O)[O-])c(C)c1,inactive
8,N#Cc1ccccc1O,inactive
9,CCc1cc(Cc2cc(CC)c(N)c(CC)c2)cc(CC)c1N,inactive
10,CC(=O)CCC(C)C,inactive
11,CC(C)OC=O,inactive
12,CCCCC(CC)COC(=O)c1ccc(N(C)C)cc1 (configuration not stated),inactive
13,CCOC(=O)C1CC(=O)C(=C(O)C2CC2)C(=O)C1 (configuration not stated),inactive

# Target: Peroxisome proliferator-activated receptor gamma (Homo sapiens) (UniProt P37231)
# Assay: OT_PPARg_PPARgSRC1_1440: Odyssey Thera (OT) 24-hour Protein-Complementation Assay for Peroxisome Proliferator-activated Receptor Gamma/ SRC-1 Co-activator (AID 2283388)
# Conditions: not given
# Summary of the method: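 Protein-fragment complementation between PPARg and coactivator SRC-1 was measured by fluorescence imaging in transiently transfected HEK293T cells after 24 h treatment. Signal was quantified as N/C ratio in the 488 nm channel, with DMSO as negative control.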
row,SMILES,outcome
1,CCCCOC(=O)C(C)O (configuration not stated),inactive
2,CCOC(OCC)OCC,inactive
3,CCCCOC(=O)[C@H](C)O,inactive
4,CC(C)(C)c1cc(Cc2cc(C(C)(C)C)c(O)c(C(C)(C)C)c2)cc(C(C)(C)C)c1O,inactive
5,CC(C)Nc1ccc(NC(C)C)c2c1C(=O)c1ccccc1C2=O,inactive
6,CCN=C1C=CC(=C(c2ccc(N(CC)CC)cc2)c2ccc(N(CC)CC)cc2)c2ccccc21,inactive
7,Cc1ccc([N+](=O)[O-])c(C)c1,inactive
8,N#Cc1ccccc1O,inactive
9,CCc1cc(Cc2cc(CC)c(N)c(CC)c2)cc(CC)c1N,inactive
10,CC(=O)CCC(C)C,inactive
11,CC(C)OC=O,inactive
12,CCCCC(CC)COC(=O)c1ccc(N(C)C)cc1 (configuration not stated),inactive
13,CCOC(=O)C1CC(=O)C(=C(O)C2CC2)C(=O)C1 (configuration not stated),inactive

# Read-out: not listed separately
# Assay: CEETOX_H295R_11DCORT: CeeTox H295R High-throughput Steroidogenesis Assay for 11-Deoxycortisol (11DCORT) (AID 2283432; active means hit-call score of the fitted dose curve at least 0.9, where 1 is the maximum; inactive means score below 0.9;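 on AC50: human adrenal H295R cells prestimulated with 10 µM forskolin for 48 h; 11-deoxycortisol secreted into the medium measured by LC-MS/MS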)
# Conditions: actives raise or lower the signal
# Summary of the method: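 H295R cells prestimulated 48 h with 10 uM forskolin, then exposed 48 h to chemical in 0.1% DMSO. 11-Deoxycortisol in medium quantified by HPLC-MS/MS after MTBE extraction; bidirectional fit versus DMSO. MTT viability read in same wells.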
SMILES,AC50,outcome
O=c1[nH]cccc1O,8.85 µM (active),–
Oc1ccc2c(c1)CCC2,–,inactive
CC1CCCCC1,–,inactive
N#Cc1ccccc1O,–,inactive
OCCC(O)CO (configuration not stated),–,inactive
CCn1c2ccccc2c2ccccc21,50 µM (active),–
CCCCC(CC)COC(=O)c1ccc(N(C)C)cc1 (configuration not stated),–,inactive
CCOCOCC,–,inactive
CN1CN(C)CN(C)C1,–,inactive
Cc1cccc(C)n1,–,inactive
O=C(c1ccccc1)c1ccc(Cl)cc1,–,inactive
Nc1cccnc1N,–,inactive
O=C1c2ccccc2C(=O)c2c(Cl)cccc21,–,inactive

# Read-out: not listed separately
# Assay: CEETOX_H295R_OHPREG: CeeTox H295R High-throughput Steroidogenesis Assay for OH-Pregnenolone (OHPREG) (AID 2283434; active means hit-call score of the fitted dose curve at least 0.9, where 1 is the maximum; inactive means score below 0.9)
# Conditions: actives raise or lower the signal
# Summary of the method: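 Readout: HPLC-MS/MS of 17alpha-hydroxypregnenolone in medium after 48 h chemical exposure of H295R cells pretreated with forskolin. Values fitted bidirectionally relative to DMSO; chemicals reducing viability to 20–70% were retested after 10-fold dilution.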
SMILES,AC50,outcome
O=c1[nH]cccc1O,6.71 µM (active),–
CC1CCCCC1,–,inactive
N#Cc1ccccc1O,–,inactive
OCCC(O)CO (configuration not stated),–,inactive
CCn1c2ccccc2c2ccccc21,–,inactive
CCCCC(CC)COC(=O)c1ccc(N(C)C)cc1 (configuration not stated),6.35 µM (active),–
CCOCOCC,–,inactive
CN1CN(C)CN(C)C1,–,inactive
Cc1cccc(C)n1,–,inactive
O=C(c1ccccc1)c1ccc(Cl)cc1,–,inactive
Nc1cccnc1N,–,inactive
O=C1c2ccccc2C(=O)c2c(Cl)cccc21,–,inactive
